# Shown is part of a subset that was picked to be rich in hits.
# TDP-43 rescue: inhibitors of TDP-43 toxicity in yeast; yeast TDP-43 toxicity rescue, BacTiter-Glo growth, 24 h; Potency, µM (top dose mostly 46.1 µM), hits mostly activators; hit rate 0.45% among 45,000; AID 1347073; active means well fitted activation curve with a large enough effect; further: 0% is about no effect; nearly all actives have a fitted effect of over 55% in size
#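 TDP-43-expressing yeast, pregrown in raffinose, seeded at OD600 0.02 in galactose medium with compound for 24 hr at 30 deg C. Growth read by BacTiter-Glo luminescence, so rescue of toxicity appears as activation.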
# * hit, by the source's call; i = inactive. Potency means the concentration at half of the fitted maximal effect.
SMILES,TDP-43 rescue
CCc1ccc(OCC(=O)N(Cc2ccc(C)o2)C2CCS(=O)(=O)C2)cc1 (configuration not stated),i
Cc1ccc(CNC(=O)c2ccc(N3Cc4ccccc4Oc4ncccc43)s2)cc1,i
COc1ccc(-n2nc(C(=O)NCC(=O)NCCCN3CC(C)CC(C)C3)c3ccccc3c2=O)cc1Cl (configuration not stated),i
N#Cc1ccccc1Cn1c(=O)n(-c2ccc(F)c(Cl)c2)c(=O)c2sccc21,i
COc1cc(-c2cc3nc(NCc4cccc(Cl)c4)ccn3n2)cc(OC)c1OC,14.1µM*
CC(=O)Nc1ccc(NC(=O)C2Cc3c(-c4cccc(C(C)=O)c4)ccnc3O2)cc1 (configuration not stated),i
COc1ccc(CCNC(=O)c2ccc3c(c2)N(Cc2ccc(F)cc2)C(=O)c2ccccc2S3(=O)=O)cc1OC,i
COc1ccc(CNc2ncnc3c2[nH]c2cc(OC)c(OC)cc23)cc1,i
CCCCn1cnc2cc(NC(=O)c3cc(OC)c(OC)c(OC)c3)ccc21,i
[O-][n+]1cccc2c(Br)cc(Br)c(O)c21,7.94µM*
CCOc1ccc(S(=O)(=O)NCC2CCCO2)cc1NC(=O)c1ccccc1F (configuration not stated),i
COc1ccc(Br)cc1C(=O)NC(=S)Nc1ccc2[nH]c(=O)[nH]c2c1,i
Cc1cc(C)c(NC(=O)C2CCN(c3nc4ccccc4n4cccc34)CC2)c(C)c1,i
CCCSc1ncc(Cl)c(C(=O)Nc2c(C(=O)c3ccc(F)cc3)oc3ccccc23)n1,i
Cc1ccccc1S(=O)Cc1ccc(C(=O)N2CCN(c3cccc(C)c3C)CC2)o1 (configuration not stated),20µM*
O=C(/C=C/c1ccccc1)NCCSCc1ccccc1,i
Cc1occc1C(=O)N/N=C/C(Br)=C\c1ccccc1,i
Nc1c(-c2ccccc2)c(CN2CCOCC2)nn1-c1cccc([N+](=O)[O-])c1,i
COc1ccc(Cl)cc1S(=O)(=O)N1CCCC(C(=O)N2CCOCC2)C1 (configuration not stated),i
COC(=O)c1c(C)nn(-c2ccc(F)cc2)c1-n1cccc1,i
Cc1ccccc1Cn1c(=O)n(CCCCCC(=O)NCc2ccc3c(c2)OCO3)c(=O)c2sccc21,i
CCc1ccc(OCC(=O)N(Cc2ccco2)Cc2ccccc2Cl)cc1,i
CCC(=O)NC(=S)Nc1ccc(OC)cc1OC,i
CCOC(=O)c1c(NC(=O)c2cc(OCC)c(OCC)c(OCC)c2)sc2c1CCCCC2,i
Cc1cccc(C2c3[nH]c4ccccc4c3CCN2C(=O)Cc2n[nH]c(C)n2)n1 (configuration not stated),i
SMILES,TDP-43 rescue
CCN(CC)S(=O)(=O)c1ccc(NC(=O)CSc2ncnc3ccccc23)cc1,22.4µM*
O=C(c1ccco1)c1cn(CC(=O)N2CCCc3ccccc32)c2ccccc12,17.8µM*
COc1ccccc1C1CC(c2cccs2)=NN1C(=O)CCC(=O)O (configuration not stated),i
CC1(C(=O)NC2CCCCC2)Cc2ccccc2C(=O)N1Cc1ccc(Cl)cc1 (configuration not stated),i
CCc1cccc(C)c1NC(=O)CCCSc1nc2ccccc2s1,i
O=C(/C=C/c1cccc([N+](=O)[O-])c1)NCCc1ccc(F)cc1,i
COc1ccc(CNC(=O)c2ccc(-c3ccc(F)c(F)c3)c3ccoc23)cc1OC,i
COc1cc(/C=C2\C(=O)ON=C2c2ccccc2)cc(OC)c1OC,11.2µM*
O=C(COc1ccc2ccccc2c1)NNC(=O)C(=O)Nc1ccccc1,i
CCCSc1ncc(Cl)c(C(=O)Nc2c(C(=O)c3ccc(C)cc3)oc3ccccc23)n1,i
COc1ccc(-c2nc(CNS(=O)(=O)c3ccc(C)cc3)cs2)cc1,i
Cc1c(Cl)cccc1NC(=O)Cn1nnc(-c2nc(-c3ccccc3)no2)c1N,i
CC(=O)OC[C@H]1COc2ccc3ccccc3c2[C@H]1N(C)C(C)=O,i
CCOc1cc(/C=C2/C(=O)ON=C2C)ccc1OCc1ccccc1,i
COc1ccccc1N1CCN(C(=O)c2ccc(NS(=O)(=O)c3ccc(C)cc3)cc2)CC1,i
O=C(O)c1ccccc1C(=O)Nc1ccc(Oc2ccc3ccccc3c2)cc1,22.4µM*
O=C(NNC(=S)NC(=O)c1cccc([N+](=O)[O-])c1)c1ccc(Br)cc1,i
CC(=O)N1c2ccc3ccccc3c2C(C)CC12CCCCC2 (configuration not stated),14.1µM*
O=C(O)c1ccccc1C(=O)Nc1ccc(S(=O)(=O)N2CCCC2)cc1,i
CC(C1CC2CCC1C2)N1CC(O)=C(c2nc3ccccc3[nH]2)C1=N (configuration not stated),i
COCc1cc(C)n(CC(=O)Nc2ccc(N3CCOCC3)c(Cl)c2)c(=O)c1C#N,i
CN(Cc1ccc(F)cc1)C(=O)COc1ccccc1-c1ccccc1,25.1µM*
O=C(O)CCC(=O)Nc1cccc(-c2csc(-c3ccccc3)n2)c1,i
O=S(=O)(NCCC(c1ccc(F)cc1)c1ccco1)c1ccccc1 (configuration not stated),17.8µM*
CCn1c(C(=O)NCc2cc(Br)ccc2OC)cc2oc3ccccc3c21,i
COc1ccc2[nH]cc(S(=O)(=O)c3ccc(C)cc3)c2c1,i

# Screening data as filed in PubChem.
